Test results published in PubChem BioAssay (NCATS).
Results filed as inconclusive are left out. The source made the active and inactive calls. Calls follow the shape of the dose curve; as a rule, active = well fitted curve in the direction sought with a large enough effect; inconclusive = small, poorly fitted or top-dose-only effect, or another doubt; inactive = no such curve, though single readings can be large; an effect the other way counts as inactive or inconclusive.

Columns and labels:
[1] = qHTS assay for measurement of the activity of small molecule inhibitors on Zika virus induced Caspase-3 activity in human iPSC derived neural progenitor cells (hNPCs) (AID 1224857); also: nearly all actives have a fitted effect of over 65% in size; also: potency is read from the fitted curve at half-maximal effect
How it was run: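 Cells were plated at 350 per well and grown 16 to 20 hours. Compound pretreatment lasted one hour, after which ZIKV (2 FFU/cell) was added for 6 hours. Percent inhibition was normalized between uninfected and infected controls.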

[2] = qHTS assay for measurement of the activity of small molecule inhibitors on Zika virus induced Caspase-3 activity in human astrocytoma cells (AID 1224859)
How it was run: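 Percent inhibition of virus-induced caspase-3/7 signal is calculated against uninfected and ZIKV-infected control cells. Cells are SNB-19, infected at 2 FFU/cell for 6 h after 1 h compound exposure.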

[3] = NS1 protein of Zika virus - qHTS assay to identify small molecule inhibitors in human HEK 293 cells (AID 1347053); also: series mostly up to about 46 µM; nearly all actives have a fitted effect of over 55% in size
How it was run: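 Inhibition of NS1 expression was scored in HEK 293 cells given compound 1 h ahead of MR766 virus (MOI = 0.5). Following 24 h at 37 C, two anti-NS1 antibodies generated a TR-FRET signal, scaled between uninfected and infected controls.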

[4] = qHTS of pediatric cancer cell lines to identify multiple opportunities for drug repurposing: Primary screen for TC32 cells (AID 1347089); also: nearly all actives have a fitted effect of over 60% in size
How it was run: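 A viability screen of TC32 cells was run over 48 h, with primary MIPE doses spanning 0.78 nM–46 µM and NPC doses 0.59 nM–46 µM. ATP luminescence (CellTiter-Glo) served as the read-out.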

[5] = qHTS of pediatric cancer cell lines to identify multiple opportunities for drug repurposing: Primary screen for SJ-GBM2 cells (AID 1347091); also: potency is read from the fitted curve at half-maximal effect
How it was run: (§1)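 Viability measured as metabolically active cells via CellTiter-Glo luminescence following 48 hours of compound exposure, 11-point dilutions in confirmatory testing. 500-1,000 cells/well plated 5 hours before dosing; controls were DMSO and 2.3 µM bortezomib.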

[6] = qHTS of pediatric cancer cell lines to identify multiple opportunities for drug repurposing: Primary screen for A673 cells (AID 1347092); also: nearly all actives have a fitted effect of over 45% in size; also: potency is read from the fitted curve at half-maximal effect
How it was run: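 Titration-based qHTS on A673 cells: MIPE compounds spanned 11 points (0.78 nM to 46 µM final), NPC compounds 8 points (0.59 nM to 46 µM final). Viability after 48 h was measured by ATP luminescence.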

[7] = qHTS of pediatric cancer cell lines to identify multiple opportunities for drug repurposing: Primary screen for BT-37 cells (AID 1347094); also: potency is read from the fitted curve at half-maximal effect
How it was run: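 Plated cells (500-1,000 per well, growth media) were allowed to settle for 5 hours, treated with compound dilutions for 48 hours, then lysed with CellTiter-Glo for 15 min at room temperature before luminescence reading.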

[8] = qHTS of pediatric cancer cell lines to identify multiple opportunities for drug repurposing: Primary screen for DAOY cells (AID 1347090); also: nearly all actives have a fitted effect of over 55% in size; also: potency is read from the fitted curve at half-maximal effect
How it was run: as §1

[9] = qHTS of pediatric cancer cell lines to identify multiple opportunities for drug repurposing: Primary screen for SK-N-MC cells (AID 1347093); also: potency is read from the fitted curve at half-maximal effect
How it was run: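 Metabolically active cells were quantified by ATP-dependent luminescence (CellTiter-Glo, 15 min at room temperature) following 48 h treatment. Cells had been plated at 500-1,000 per well and settled for 5 h beforehand.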

Measured: Potency

NS(=O)(=O)c1ccc(N2CCCCS2(=O)=O)cc1
not listed: [8] | [9]
inactive: all other assays above

COc1c(N2C[C@@H]3CCCN[C@@H]3C2)c(F)cc2c(=O)c(C(=O)O)cn(C3CC3)c12
not listed: [4] | [6]
inactive: all other assays above

Nc1cc(C(F)(F)F)ccc1S
active: [1] 14.1 µM | [6] 21.1 µM
inactive: [2] | [3] | [5] | [7]

CC(C)(C)c1ccc(O)c(O)c1
active: [1] 35.5 µM | [8] 24.3 µM | [5] 30.6 µM | [6] 15.4 µM | [9] 6.86 µM
inactive: [2] | [3]

CC(NN)c1ccccc1 (stereo not given)
not listed: [8]
inactive: all other assays above

C[C@@H](O[C@H]1OCCN(Cc2n[nH]c(=O)[nH]2)[C@H]1c1ccc(F)cc1)c1cc(C(F)(F)F)cc(C(F)(F)F)c1
active: [7] 21.9 µM
inactive: [1] | [2] | [3] | [4]

C/C=C(/C(=C/C)c1ccc(OC(C)=O)cc1)c1ccc(OC(C)=O)cc1
active: [9] 5.31 µM
inactive: [1] | [2] | [3] | [7]

CCOC(=O)C1=C(C)NC(C)=C(C(=O)OCC)C1c1ccccc1/C=C/C(=O)OC(C)(C)C
inactive: [1] | [2] | [4]

O=C(O)CCCC[P+](c1ccccc1)(c1ccccc1)c1ccccc1
not listed: [4]
inactive: all other assays above

CN1CCC(N(Cc2cccs2)c2ccccc2)CC1
inactive: [1] | [2] | [3] | [4]
active: [9] 26.6 µM

O=C1NC(c2ccccc2)(c2ccccc2)C(=O)N1COP(=O)(O)O
not listed: [4] | [5]
inactive: all other assays above

CCCCC(CC)CNC(=O)CC(C)OC(=O)CCC(=O)O (stereo not given)
not listed: [6] | [8]
inactive: all other assays above

CC(C)(C)C1CCC(CC2=C(O)c3ccccc3C(=O)C2=O)CC1 (stereo not given)
active: [8] 3.35 µM
inactive: [1] | [2] | [4]

CN1CC(=O)N2[C@H](c3ccc4c(c3)OCO4)c3[nH]c4ccccc4c3C[C@@H]2C1=O
not listed: [4]
inactive: all other assays above

CC(NC(CCc1ccccc1)C(=O)O)C(=O)N1C(=O)N(C)CC1C(=O)O (stereo not given)
not listed: [4] | [8]
inactive: all other assays above

CCCCCOc1ccccc1/C(=C\SC)n1ccnc1
active: [6] 26.6 µM
inactive: [1] | [2] | [3] | [8] | [5]
